Each structure is given as a SMILES string. Unmarked numbers belong to inactive results.

Sequence of NADPH oxidase 4 (Homo sapiens) (Q9NPH5 whole entry, looked up): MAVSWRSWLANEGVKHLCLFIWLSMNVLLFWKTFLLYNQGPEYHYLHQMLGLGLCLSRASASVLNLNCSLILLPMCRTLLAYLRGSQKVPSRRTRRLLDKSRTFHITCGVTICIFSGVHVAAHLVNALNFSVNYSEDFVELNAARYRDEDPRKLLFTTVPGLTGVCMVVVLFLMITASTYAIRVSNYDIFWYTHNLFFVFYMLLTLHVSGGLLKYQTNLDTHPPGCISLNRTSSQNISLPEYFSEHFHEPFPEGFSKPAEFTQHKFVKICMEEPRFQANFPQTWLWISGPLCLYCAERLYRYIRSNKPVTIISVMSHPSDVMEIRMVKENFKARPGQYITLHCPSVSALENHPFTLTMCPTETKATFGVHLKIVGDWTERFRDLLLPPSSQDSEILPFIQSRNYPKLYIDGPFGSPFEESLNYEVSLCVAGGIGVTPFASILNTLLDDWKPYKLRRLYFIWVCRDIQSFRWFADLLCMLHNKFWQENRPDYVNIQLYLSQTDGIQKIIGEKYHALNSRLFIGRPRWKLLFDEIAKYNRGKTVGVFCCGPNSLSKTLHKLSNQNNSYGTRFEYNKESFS

The test has as its target NADPH oxidase 4 (Homo sapiens) (UniProt Q9NPH5). The experiment in a line: NOX4-dependent H2O2 signal modulators, primary screen, NOX inhibitor project, cell-based, HEK293-NOX4, tetracycline-induced, Amplex Red fluorescence (AID 1160). The settings on record: 45 min, higher = more signal, called active from +8 up or from −8 down.
In the case of `COc1cc2c(cc1O)C(c1cccs1)N(Cc1cc3c(cc1Br)OCO3)CC2` (stereo not given), the z-score is -2.38.

On to `CCC#CCN(Cc1ccccc1Br)[C@H](/C=C/C1CC1)[C@@H](O)Cc1ccccc1`, for which the z-score was 1.07.

For the compound `COC(=O)[C@@]1(Cc2ccccc2)[C@H]2c3cc(C(=O)N4CCCC4)n(CCc4ccccn4)c3C[C@H]2CN1C(=O)c1ccccc1`, the z-score was 0.311.

Turning to `CCCCC(CC)C(O)C1C=CC2C(=O)N(c3ccccc3)C(=O)C2N1Nc1ccccc1F` (stereo not given), the z-score is 0.143.

For the compound `[N-]=[N+]=Nc1ccccc1[C@@H]1OC(c2ccc(OCCCO)cc2)=N[C@]1(Cc1ccccc1)C(=O)N1CCCCC1`, the z-score is -0.743.

As to `CC1CC/C=C\[C@H]2OC34C=CCN(C(C)C)C(=O)[C@H]3N(CCO)C(=O)[C@@H]4C2C(=O)O1` (stereo not given in full), the z-score is -0.785.

Take `CCOC(=O)C1=C[C@@H](C(C)(C)C)N(S(=O)(=O)c2ccc(C)cc2)[C@H]1c1cccc2ccccc12`: the z-score is 0.13.

Turning to `CC(C)[Si]1(C(C)C)OCc2cc(-c3ccc(-c4ccc(Cl)c(Cl)c4)o3)nc(-c3ccccc3)c21`, the z-score is -1.35.

Regarding `CCCCCCc1nc(Cc2cc(OC)c(OC)c(OC)c2)cc2c1[Si](C(C)C)(C(C)C)OC2`, the z-score was -1.88.

For the compound `C=CC[C@@H](OC(=O)Nc1ccc(SC)cc1)c1ccc(O)c(F)c1`, the z-score was -2.85.

As to `Cc1ccc(NN2C(C(O)c3c(F)cccc3Cl)C=CC3C(=O)N(C4CCCCC4)C(=O)C32)cc1` (stereo not given), the z-score was -0.336.

As for `COc1ccc([Si](C)(C)[C@@H]2[C@@H](CC(=O)N(CCO)Cc3ccccc3)O[C@]3(C(=O)N(Cc4cccc(N5CCCCC5=O)c4)c4ccccc43)[C@H]2C)cc1`, the z-score was 1.28.

Take `NC(=O)[C@H]1[C@@H]2C(=O)O[C@@H](c3ccccc3)[C@@H](c3ccccc3)N2[C@@H](c2ccc(OCCO)cc2)[C@]12C(=O)Nc1ccc(C#CCCO)cc12`: the z-score was 1.03.

Turning to `COc1cc(C(O)C2C=CC3C(=O)N(C)C(=O)C3N2Nc2ccccc2)cc(OC)c1OC` (stereo not given), the z-score was -2.12.

`C#Cc1cc2ccccc2oc1=O`: the z-score is -1.35.

With `CC(=O)NCCCC[C@@H]1NC(=O)[C@@H]2C[C@H](C(=O)NCCCCCN)[C@H](c3cccc(OCCO)c3)N2C1=O`, the z-score was 1.06.

Regarding `COc1ccc(CCNC(=O)[C@@]2(c3ccc([N+](=O)[O-])cc3)CC(=O)N(C3CCCCC3)[C@@H]2c2ccc(CO)cc2)cc1`, the z-score is 0.479.

`NCCCCCNC(=O)[C@@H]1C[C@@H]2C(=O)N[C@@H](CCCCN)C(=O)N2[C@@H]1c1ccc(O)cc1`: the z-score was 1.85.

As for `NCCCCCNC(=O)[C@H]1C[C@H]2C(=O)N3CCC[C@H]3C(=O)N2[C@H]1c1cccc(OCCO)c1`, the z-score was 0.413.

On to `COCCOC(=O)N1C(=O)[C@@]2(c3cc(C#CCCO)ccc31)[C@H](c1ccc(OCCO)cc1)N1[C@H](c3ccccc3)[C@H](c3ccccc3)OC(=O)[C@H]1[C@@H]2C(=O)Nc1nc2ccccc2s1`, for which the z-score is 1.26.

With `COC(=O)C1=CC(CCCO)=CC(c2cccs2)N(C)C=C1C(=O)OC` (stereo not given), the z-score was -1.36.

As for `COCCOC(=O)N1C(=O)[C@@]2(c3cc(C#CC4(O)CCCCCC4)ccc31)[C@H](c1ccc(O)cc1)N1[C@H](c3ccccc3)[C@H](c3ccccc3)OC(=O)[C@H]1[C@@H]2C(=O)N1CCN(c2ncccn2)CC1`, the z-score is 0.996.

Take `COc1ccc([Si](C)(C)[C@@H]2[C@@H](CCO)O[C@]3(C(=O)N(Cc4cccc(NC(=O)[C@H](C)O)c4)c4ccccc43)[C@H]2C)cc1`: the z-score is 0.436.

On to `Cc1ccc(S[C@]2(C(=O)O)CC(=O)N(C3CCCCC3)[C@@H]2c2ccc(CO)cc2I)cc1`, for which the z-score is -2.04.

As for `O=C1C[C@]2(c3ccc([N+](=O)[O-])cc3)C(=O)N(C3CC3)c3cc(CO)ccc3[C@H]2N1CC12CC3CC(CC(C3)C1)C2`, the z-score is -1.64.

In the case of `COCCCNC(=O)[C@@]1(Sc2ccc(C)cc2)CC(=O)N(C2Cc3ccccc3C2)[C@@H]1c1ccc(CO)cc1`, the z-score is -0.107.

Take `O=C1OCCC=C[C@H]2OC34C=CCN(c5ccc6ccccc6c5)C(=O)[C@H]3N(CCCO)C(=O)[C@@H]4C12` (stereo not given in full): the z-score was -0.644.

Take `COC(=O)[C@@]1(Cc2ccc(F)cc2)[C@H]2c3cc(C(=O)N(C)C)n(CCc4ccc(OC)c(Br)c4)c3C[C@H]2CN1C(=O)c1ccccc1`: the z-score was -3.99.

In the case of `[N-]=[N+]=Nc1ccccc1C[C@@]1(C(N)=O)N=C(c2ccc(OCCCO)cc2)O[C@@H]1c1ccccc1N=[N+]=[N-]`, the z-score was -1.11.

With `O=C(NCc1ccc(F)cc1)[C@H]1C[C@H]2C(=O)NCC(=O)N2[C@H]1c1ccc(O)cc1`, the z-score was 0.558.

As for `C=CCNC(=O)[C@@H]1[C@H]2C(=O)O[C@H](c3ccccc3)[C@H](c3ccccc3)N2[C@H](c2ccccc2OCCO)[C@@]12C(=O)Nc1ccc(C#CCCO)cc12`, the z-score is 0.627.

With `CCOC(=O)C[C@H]1[C@H](OC(=O)Cc2ccc3c(c2)OCO3)[C@@H](NC(=O)C2CCCCC2)c2cc(OCCCO)ccc2N1C(=O)c1ccccc1`, the z-score is 0.636.

As to `COc1ccc([Si](C)(C)[C@@H]2[C@@H](CCO)O[C@]3(C(=O)N(Cc4ccccc4)c4ccc(N5CCOC5=O)cc43)[C@H]2C)cc1`, the z-score was 0.699.

On to `C=C(/C(=C/C[C@H](OC(C)=O)c1ccc(CO)o1)c1cnc2ccccc2c1)C(C)C`, for which the z-score is -0.246.

`CCCCCCCCCCC(O)C1C=CC2C(=O)N(c3ccccc3)C(=O)C2N1Nc1ccc(C#N)cc1` (stereo not given): the z-score is 0.0477.

The record behind these values is PubChem BioAssay.
